PubChem BioAssay (NCATS)
Inconclusive results are not listed. Calls of active or inactive are those of the source. Calls come from the whole dose curve; as a rule, active = well fitted curve in the direction sought with a large enough effect; inconclusive = small, poorly fitted or top-dose-only effect, or another doubt; inactive = no such curve, though single readings can be large; an effect the other way counts as inactive or inconclusive.

What was measured:
[1] = Quantitative highthroughput screen to assess conditional lethalithy of NOMO1 cells grown in RPMI1640 with untreated serum (RPMI+s) (AID 1963876); note: nearly all actives have a fitted effect of over 35% in size;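 for viability: 100% = DMSO wells and 0% = empty wells without cells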
How it was run: (§1)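 Each medium arm—HPLM with 10% dialyzed FBS, or RPMI1640 with 5 mM glucose and 10% untreated or dialyzed FBS—was screened against an 11-point, 3-fold compound titration for 48 h at 37 °C, with CellTiter-Glo luminescence as endpoint.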

[2] = Quantitative highthroughput screen to assess conditional lethalithy of NOMO1 cells grown in RPMI1640 with dialyzed fetal bovine serum (RPMI+ds) (AID 1963877); note: nearly all actives have a fitted effect of over 30% in size;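 for viability: series mostly up to about 46 µM; 100% = DMSO control wells and 0% = empty wells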
How it was run: as §1

[3] = Quantitative highthroughput screen to assess conditional lethalithy of NOMO1 cells grown in Human Plasma-Like Medium with dialyzed fetal bovine serum (HPLM+ds) (AID 1963878); note: nearly all actives have a fitted effect of over 35% in size;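 for viability: 100% = DMSO wells and 0% = empty wells on each plate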
How it was run: as §1

[4] = Quantitative highthroughput screen to assess conditional lethalithy of P12 Ichikawa cells grown in Human Plasma-Like Medium with dialyzed fetal bovine serum (HPLM+ds) (AID 1963879); conditions: Potency: viability; note: nearly all actives have a fitted effect of over 35% in size; for viability: series mostly up to about 46 µM
How it was run: as §1

[5] = Quantitative highthroughput screen to assess conditional lethalithy of P12 Ichikawa cells grown in RPMI1640 with dialyzed fetal bovine serum (RPMI+ds) (AID 1963880); conditions: Potency: P12-Ichikawa viability; note: nearly all actives have a fitted effect of over 35% in size;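 for viability: 100% = DMSO wells and 0% = empty wells on each plate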
How it was run: as §1

[6] = Quantitative highthroughput screen to assess conditional lethalithy of P12 Ichikawa cells grown in RPMI1640 with untreated serum (RPMI+s) (AID 1963881); conditions: Potency: viability; note: nearly all actives have a fitted effect of over 35% in size;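 for viability: series mostly up to about 46 µM; 100% = DMSO wells and 0% = empty wells without cells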
How it was run: as §1

[7] = Quantitative highthroughput screen to assess conditional lethalithy of SEM cells grown in Human Plasma-Like Medium with dialyzed fetal bovine serum (HPLM+ds) (AID 1963882); note: nearly all actives have a fitted effect of over 35% in size; for viability: series mostly up to about 46 µM
How it was run: as §1

[8] = Quantitative highthroughput screen to assess conditional lethalithy of SEM cells grown in RPMI1640 with unreated serum (RPMI+s) (AID 1963883); note: nearly all actives have a fitted effect of over 35% in size;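 for viability: 100% = DMSO wells and 0% = empty wells without cells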
How it was run: as §1

[9] = Quantitative highthroughput screen to assess conditional lethalithy of SEM cells grown in RPMI1640 with dialyzed fetal bovine serum (RPMI+ds) (AID 1963884); note: nearly all actives have a fitted effect of over 35% in size;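 for viability: series mostly up to about 46 µM; 100% = DMSO control wells and 0% = empty wells without cells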
How it was run: as §1

[10] = Cellular viability qHTS for adrenocortical cancer (ACC) cell line SW-13 (AID 1963989); conditions: SW-13 ACC cells viability, CellTiter-Glo, 48 h; activity (max response): active compounds read low; note: nearly all actives have a fitted effect of over 65% in size;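 for activity (max response): cells grown in serum-free medium with ITS supplement; % is set by controls: 0 for no effect and ±100 for the full control effect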
How it was run: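 IC50 and maximal-response values come from four-parameter logistic fits of titration data. SW-13 cells in serum-free medium received compounds (up to 46 uM final) for 48 h before CellTiter-Glo luminescence.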

[11] = Cellular viability qHTS for adrenocortical cancer (ACC) cell line NCI-H295R (AID 1963990); note: nearly all actives have a fitted effect of over 60% in size
How it was run: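 Adrenocortical carcinoma cells, suspended at 300 000 cells/mL in serum-free DMEM plus ITS, rested overnight before pin transfer of compound. After two days' incubation, ATP-dependent luminescence was recorded and curve-fitted.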
Potency is the fitted concentration of half-maximal effect.

C[N+]1(C)[C@@H]2CC(OC(=O)[C@H](CO)c3ccccc3)C[C@H]1[C@H]1O[C@@H]12 (some centres not stated)
inactive: Potency [1] | Potency [2] | Potency [3] | Potency [4] | Potency [5] | Potency [6] | Potency [7] | Potency [8] | Potency [9]

CC(C)(O)Cn1c(NC(=O)c2ccc(-c3cn[nH]c3)s2)nc2cc(CN3CCOCC3)ccc21
active: Potency [1] 4.18 µM | Potency [2] 4.18 µM | Potency [3] 2.96 µM | Potency [4] 2.35 µM | Potency [5] 2.35 µM | Potency [6] 2.96 µM | Potency [7] 0.105 µM | Potency [8] 0.0662 µM | Potency [9] 0.0935 µM

CN(C)CC=CC(=O)Nc1cc2c(Nc3ccc(F)c(Cl)c3)ncnc2cc1O[C@H]1CCOC1
active: Potency [1] 1.87 µM | Potency [2] 1.87 µM | Potency [3] 1.66 µM | Potency [4] 1.66 µM | Potency [5] 2.35 µM | Potency [6] 1.87 µM | Potency [7] 1.05 µM | Potency [8] 0.743 µM | Potency [9] 1.18 µM

CN1CCC[C@H]1CCO[C@](C)(c1ccccc1)c1ccc(Cl)cc1
inactive: Potency [1] | Potency [2] | Potency [3] | Potency [4] | Potency [5] | Potency [6] | Potency [7] | Potency [8] | Potency [9]

NC1CCC(Nc2nc(Nc3ccc(C(=O)N4CCCCC4)cc3)c3ncn(-c4cccc(F)c4)c3n2)CC1 (configuration not stated)
inactive: Potency [1] | Potency [2] | Potency [3] | Potency [4] | Potency [5] | Potency [6] | Potency [7] | Potency [8] | Potency [9]

C=C1CCC2[C@](C)(CO)C(O)CC[C@]2(C)C1CC=C1C(=O)OCC1O (some centres not stated)
inactive: Potency [1] | Potency [2] | Potency [3] | Potency [4] | Potency [5] | Potency [6] | Potency [7] | Potency [9]
active: Potency [8] 0.034 µM

Clc1ccc(-c2nc3sccn3c2C=NOCc2ccc(Cl)c(Cl)c2)cc1
inactive: Potency [1] | Potency [2] | Potency [3] | Potency [4] | Potency [5] | Potency [6] | Potency [7] | Potency [8] | Potency [9]

CC1(C)CCC[C@@]2(C)[C@@H]1CC[C@@]1(C)OC(=O)C[C@H]21
inactive: Potency [1] | Potency [2] | Potency [3] | Potency [4] | Potency [5] | Potency [6] | Potency [7] | Potency [8] | Potency [9]

Cc1cccc(C#Cc2ccccc2)n1
inactive: Potency [1] | Potency [2] | Potency [3] | Potency [4] | Potency [5] | Potency [6] | Potency [7] | Potency [8]
active: Potency [9] 13.2 µM

CN(CC=CC#CC(C)(C)C)Cc1cccc2ccccc12
inactive: Potency [1] | Potency [2] | Potency [3] | Potency [4] | Potency [5] | Potency [6] | Potency [7] | Potency [8] | Potency [9]

C[C@@H](Cc1cc2c(c(C(N)=O)c1)N(CCCO)CC2)NCCOc1ccccc1OCC(F)(F)F
inactive: Potency [1] | Potency [2] | Potency [3] | Potency [4] | Potency [5] | Potency [6] | Potency [7] | Potency [8] | Potency [9]

C=C1C(=O)O[C@H]2[C@@H]1CCC(C)=CCC[C@@]1(C)O[C@@H]21
active: Potency [1] 4.69 µM | Potency [2] 5.9 µM | Potency [3] 2.35 µM | Potency [4] 2.35 µM | Potency [5] 2.35 µM | Potency [6] 2.64 µM | Potency [7] 1.32 µM | Potency [8] 0.833 µM | Potency [9] 1.48 µM

OC(CN1CCN(c2cccc(Cl)c2)CC1)C(c1ccccc1)c1ccccc1 (configuration not stated)
active: Potency [1] 0.935 µM | Potency [2] 1.05 µM | Potency [3] 0.148 µM | Potency [4] 0.132 µM | Potency [5] 0.743 µM | Potency [6] 0.935 µM | Potency [7] 0.833 µM | Potency [8] 0.148 µM | Potency [9] 0.166 µM

C=C1c2cccc(O)c2C(O)=C2C(=O)[C@@]3(O)C(O)=C(C(N)=O)C(=O)[C@@H](N(C)C)[C@@H]3[C@@H](O)[C@H]12
inactive: Potency [1] | Potency [2] | Potency [3] | Potency [4] | Potency [5] | Potency [6] | Potency [7] | Potency [8] | Potency [9] | activity (max response) [10] -8.37%

O=c1c(O)c(-c2cc(O)c(O)c(O)c2)oc2cc(O)cc(O)c12
inactive: Potency [1] | Potency [2] | Potency [3] | Potency [4] | Potency [5] | Potency [6] | Potency [7] | Potency [8] | Potency [9] | activity (max response) [10] -0.163%

COc1cc(O)c2c(c1)C1OC1C[C@H](O)[C@H](O)C(=O)C=CC[C@H](C)OC2=O (some centres not stated)
active: Potency [1] 13.2 µM | Potency [2] 13.2 µM | Potency [3] 10.5 µM | Potency [4] 18.7 µM | Potency [5] 18.7 µM | Potency [6] 18.7 µM | Potency [7] 4.69 µM | Potency [8] 7.43 µM | Potency [9] 4.18 µM | Potency [10] 15.8 µM | Potency [11] 15.8 µM

COc1ccnc2[nH]cc(C(=O)C(=O)N3CCN(C(=O)c4ccccc4)C[C@@H]3C)c12
inactive: Potency [1] | Potency [2] | Potency [3] | Potency [4] | Potency [5] | Potency [6] | Potency [7] | Potency [8] | Potency [9]
